# According to PubChem BioAssay (Tox21):
# Unmarked numbers belong to inactive results. Records with an inconclusive call do not appear. A call without a number means that no potency is given here. Active and inactive are the calls of the source. Unless noted, the call rests on the fitted dose curve; in most records, active means well fitted curve in the direction sought with a large enough effect in the repeat runs; inconclusive means weak or mixed curves; inactive means no such curve, though single readings can be large; an effect the other way counts as inactive or inconclusive.
# Key:
# [1] = target: Thyrotropin receptor (Homo sapiens) (UniProt P16473); assay: qHTS assay to identify small molecule antagonists of the thyroid stimulating hormone receptor (TSHR) signaling pathway (AID 1259385; calls by dose curve; further: nearly all actives have a fitted effect of over 20% in size)
# Sequence of Thyrotropin receptor (Homo sapiens) (P16473 whole entry, looked up): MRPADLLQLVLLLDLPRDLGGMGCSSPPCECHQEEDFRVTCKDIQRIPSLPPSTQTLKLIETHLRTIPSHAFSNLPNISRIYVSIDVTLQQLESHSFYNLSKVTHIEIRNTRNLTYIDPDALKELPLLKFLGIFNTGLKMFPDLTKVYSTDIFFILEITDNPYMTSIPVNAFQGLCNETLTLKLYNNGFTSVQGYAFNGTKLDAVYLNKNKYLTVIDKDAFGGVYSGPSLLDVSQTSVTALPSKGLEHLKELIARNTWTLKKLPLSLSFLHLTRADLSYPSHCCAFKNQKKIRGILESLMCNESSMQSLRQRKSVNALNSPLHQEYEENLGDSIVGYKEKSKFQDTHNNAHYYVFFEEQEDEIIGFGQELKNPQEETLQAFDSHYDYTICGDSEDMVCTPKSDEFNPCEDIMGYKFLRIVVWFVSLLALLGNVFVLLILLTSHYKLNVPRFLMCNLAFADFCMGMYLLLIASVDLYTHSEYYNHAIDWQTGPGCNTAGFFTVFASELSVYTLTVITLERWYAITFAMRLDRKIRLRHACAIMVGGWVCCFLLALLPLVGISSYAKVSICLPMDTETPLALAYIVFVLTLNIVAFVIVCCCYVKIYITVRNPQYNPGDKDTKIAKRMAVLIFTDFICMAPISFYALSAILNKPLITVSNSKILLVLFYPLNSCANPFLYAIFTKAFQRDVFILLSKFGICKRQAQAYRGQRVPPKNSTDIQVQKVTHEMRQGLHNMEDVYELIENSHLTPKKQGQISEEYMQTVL
# Procedure, shortened: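 TSHR-HEK293 cells (800/well) plated 18 h, then compounds with Ro20-1724 and TSH at 1.5 ng/mL final, 30 min at room temperature. cAMP quantified by HTRF (cAMP-d2/anti-cAMP-cryptate, 1 h); 15 concentrations in triplicate.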
# [2] = target: Progesterone receptor (Homo sapiens) (UniProt P06401); assay: qHTS assay to identify small molecule agonists of the progesterone receptor (PR) signaling pathway (AID 1346784; calls by dose curve; further: nearly all actives have a fitted effect of over 30% in size; further: potency means the concentration at half of the fitted maximal effect)
# Sequence of Progesterone receptor (Homo sapiens) (P06401 whole entry, looked up): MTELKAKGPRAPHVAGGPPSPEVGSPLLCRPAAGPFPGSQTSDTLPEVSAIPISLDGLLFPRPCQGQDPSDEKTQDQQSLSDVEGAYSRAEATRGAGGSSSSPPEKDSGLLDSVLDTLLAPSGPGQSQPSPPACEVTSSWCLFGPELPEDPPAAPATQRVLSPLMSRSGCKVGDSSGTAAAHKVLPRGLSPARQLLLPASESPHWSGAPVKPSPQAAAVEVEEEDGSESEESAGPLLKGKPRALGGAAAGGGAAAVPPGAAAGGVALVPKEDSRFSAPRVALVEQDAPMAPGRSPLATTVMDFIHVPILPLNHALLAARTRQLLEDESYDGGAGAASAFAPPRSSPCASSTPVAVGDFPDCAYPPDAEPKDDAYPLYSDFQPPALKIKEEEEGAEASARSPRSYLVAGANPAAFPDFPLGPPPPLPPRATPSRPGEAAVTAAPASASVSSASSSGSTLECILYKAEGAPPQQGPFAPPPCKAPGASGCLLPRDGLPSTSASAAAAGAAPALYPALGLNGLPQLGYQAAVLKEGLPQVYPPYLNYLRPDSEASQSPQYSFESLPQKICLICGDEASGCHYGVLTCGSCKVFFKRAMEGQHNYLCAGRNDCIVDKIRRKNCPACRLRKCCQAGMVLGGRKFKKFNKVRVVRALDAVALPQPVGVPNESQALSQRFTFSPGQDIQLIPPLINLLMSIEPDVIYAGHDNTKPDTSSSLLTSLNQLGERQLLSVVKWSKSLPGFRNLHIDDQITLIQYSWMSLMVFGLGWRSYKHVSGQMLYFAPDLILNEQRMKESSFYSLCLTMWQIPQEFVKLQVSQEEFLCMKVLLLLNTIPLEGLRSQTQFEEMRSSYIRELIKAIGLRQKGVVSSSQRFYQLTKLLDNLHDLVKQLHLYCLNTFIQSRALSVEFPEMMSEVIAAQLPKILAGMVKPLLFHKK
# Procedure, shortened: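 Agonist mode, quantitative HTS format in a HEK 293T line expressing a UAS-controlled beta-lactamase reporter; 16 hr compound exposure at 37C in 2% charcoal-stripped FBS, then LiveBLAzer B/G FRET fluorescence.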
# [3] = qHTS assay to identify small molecule antagonists of the progesterone receptor (PR) signaling pathway - cell viability counter screen (AID 1346798); further: nearly all actives have a fitted effect of over 50% in size; further: potency means the concentration at half of the fitted maximal effect
# Procedure, shortened: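 Same-well multiplex: after 16 hr at 37C with compound and R5020 stimulation, HEK293T cells carrying a UAS-bla reporter received LiveBLAzer substrate (2 hr RT), then CellTiter-Glo (30 min RT) for luminescent viability.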
# [4] = qHTS assay to identify small molecule agonists of the progesterone receptor (PR) signaling pathway - cell viability counter screen (AID 1346799; calls by dose curve; further: nearly all actives have a fitted effect of over 45% in size)
# Procedure, shortened: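 Counter screen for cytotoxicity: compound-treated PR-UAS-bla HEK293T cells (16 hr, 37C, 5% CO2) were assayed with CellTiter-Glo, luminescence measured after 30 min at room temperature.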
# [5] = qHTS assay to identify small molecule antagonists of the TGF-beta/Smad signaling pathway - cell viability counter screen (AID 1346824); further: nearly all actives have a fitted effect of over 50% in size
# Procedure, shortened: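 SBE-bla HEK 293T cells, incubated overnight, then compound plus 0.25 ng/mL TGF-beta1 (stock added) for 5 hr at 37 C. Viability was read in the same wells by CellTiter-Glo luminescence after 30 min at room temperature.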
# [6] = qHTS assay to identify small molecule agonists of the TGF-beta/Smad signaling pathway - cell viability counter screen (AID 1346829); further: top concentration of the series differs between compounds; nearly all actives have a fitted effect of over 45% in size
# Procedure, shortened: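 After overnight seating at 37 C and 5% CO2, reporter cells got compounds for 5 hr and FRET substrate for 2 hr; cell viability then came from CellTiter-Glo luminescence.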
# [7] = qHTS assay to identify small molecule agonists of the TGF-beta/Smad signaling pathway (AID 1346859; active means well fitted activation curve with a large enough effect in the signal ratio in the repeat runs, not every such curve was filed as active; the % refers to the signal ratio; further: series mostly up to about 77 µM)
# Procedure, shortened: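 Smad-responsive beta-lactamase reporter cells (HEK 293T) received compounds from DMSO stocks after overnight attachment, were incubated 5 hr, then treated 2 hr with FRET substrate before dual-emission fluorescence measurement (405 nm excitation).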
# [8] = target: Thyrotropin-releasing hormone receptor (Homo sapiens) (UniProt P34981); assay: qHTS assay to identify small molecule antagonists of the thyrotropin-releasing hormone receptor (TRHR) signaling pathway (AID 1346877; active means well fitted inhibition curve with a large enough effect in the repeat runs, not every such curve was filed as active; further: series mostly up to about 51 µM)
# Sequence of Thyrotropin-releasing hormone receptor (Homo sapiens) (P34981 whole entry, looked up): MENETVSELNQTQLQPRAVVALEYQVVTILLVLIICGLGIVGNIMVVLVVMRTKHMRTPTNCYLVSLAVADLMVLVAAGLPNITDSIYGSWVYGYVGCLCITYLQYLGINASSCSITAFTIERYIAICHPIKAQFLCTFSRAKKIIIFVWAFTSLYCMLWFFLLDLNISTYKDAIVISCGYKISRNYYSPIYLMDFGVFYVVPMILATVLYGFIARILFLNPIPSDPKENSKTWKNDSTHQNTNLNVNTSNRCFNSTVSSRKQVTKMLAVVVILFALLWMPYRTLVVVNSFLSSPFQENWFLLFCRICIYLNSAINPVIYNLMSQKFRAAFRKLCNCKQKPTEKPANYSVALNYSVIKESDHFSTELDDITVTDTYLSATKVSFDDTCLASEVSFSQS
# Procedure, shortened: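 Antagonist mode: after a 5 min room-temperature compound exposure, cells were stimulated with 1 nM (final) TRH. Dye-loaded TRHR-HEK293 cells were used, and calcium-dependent fluorescence was followed for 3 min, with 15-point titrations run in triplicate.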
# [9] = target: Thyrotropin-releasing hormone receptor (Homo sapiens) (UniProt P34981); assay: qHTS assay to identify small molecule agonists of the thyrotropin-releasing hormone receptor (TRHR) signaling pathway (AID 1346891; calls by dose curve;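 further: HEK293 cells expressing TRHR with calcium dye readout; series mostly up to about 58 µM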)
# Procedure, shortened: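 Agonist-mode calcium mobilisation screen: TRHR-transfected HEK293 cells cultured overnight (18 h), dye-loaded for 2 h at 37 °C, exposed to compounds, and monitored by fluorescence for 3 min.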
# [10] = Human pregnane X receptor (PXR) small molecule agonists, qHTS cell viability counter screen (AID 1346977); further: nearly all actives have a fitted effect of over 50% in size; further: potency means the concentration at half of the fitted maximal effect
# Procedure, shortened: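 Measures live-cell protease fluorescence (CellTiter-Fluor) in PXR-Luc HepG2 cells treated 24hr with compounds at 37C. Cells had 5hr to attach before pin transfer of DMSO solutions.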
# [11] = Caspase-3/7 induction in HepG2 cells by small molecules, qHTS assay (AID 1346978); further: nearly all actives have a fitted effect of over 15% in size
# Procedure, shortened: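 Wild-type HepG2 cells, 2,000/well, settled 5 hr at 37 C and 5% CO2, then compound-treated for 17 hr; caspase-3/7 activity read by luminescent Caspase-Glo 3/7 after 30 min at room temperature.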
# [12] = Caspase-3/7 induction in CHO-K1 cells by small molecules, qHTS cell viability counter screen (AID 1346979); further: nearly all actives have a fitted effect of over 35% in size
# Procedure, shortened: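 In the same wells as the caspase read, viability of compound-treated wild-type CHO-K1 cells was assessed using CellTiter-Fluor, added after 16hr at 37C and measured by fluorescence following 1hr further incubation.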
# [13] = Caspase-3/7 induction in CHO-K1 cells by small molecules, qHTS assay (AID 1346980); further: nearly all actives have a fitted effect of over 15% in size
# Procedure, shortened: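 Wild-type CHO-K1 cells exposed to compounds for 17hr at 37 C, 5% CO2. Caspase-3/7 activity then measured by Caspase-Glo 3/7 luminescence after 30min at room temperature.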
# [14] = Caspase-3/7 induction in HepG2 cells by small molecules, qHTS cell viability counter screen (AID 1346981); further: nearly all actives have a fitted effect of over 30% in size; further: potency means the concentration at half of the fitted maximal effect
# Procedure, shortened: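 CellTiter-Fluor fluorescence measured viability in the same wells used for Caspase-Glo 3/7. HepG2 (wild type) at 2,000 cells/well were pre-incubated 5 hr, dosed, and given reagent at 16 hr, with 1 hr further at 37C.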
# [15] = target: Nuclear receptor subfamily 1 group I member 2 (Homo sapiens) (UniProt O75469); assay: Human pregnane X receptor (PXR) small molecule agonists, qHTS assay (AID 1346982); further: nearly all actives have a fitted effect of over 35% in size; further: potency means the concentration at half of the fitted maximal effect
# Sequence of Nuclear receptor subfamily 1 group I member 2 (Homo sapiens) (O75469 whole entry, looked up): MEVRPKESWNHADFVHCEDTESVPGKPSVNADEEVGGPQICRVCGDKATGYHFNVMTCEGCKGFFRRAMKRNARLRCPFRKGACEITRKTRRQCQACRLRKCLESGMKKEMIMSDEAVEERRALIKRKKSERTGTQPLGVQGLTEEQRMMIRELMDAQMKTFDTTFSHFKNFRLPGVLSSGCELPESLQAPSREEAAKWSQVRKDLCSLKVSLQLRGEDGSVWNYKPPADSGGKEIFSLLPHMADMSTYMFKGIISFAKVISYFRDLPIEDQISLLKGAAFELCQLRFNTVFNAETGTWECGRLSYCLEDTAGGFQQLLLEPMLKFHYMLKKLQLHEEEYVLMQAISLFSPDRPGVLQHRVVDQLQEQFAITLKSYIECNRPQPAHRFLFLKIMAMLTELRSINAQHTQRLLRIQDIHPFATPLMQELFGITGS
# Procedure, shortened: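 Agonist mode: luminescence from ONE-Glo after 24 h compound exposure at 37C in HepG2 cells carrying hPXR-responsive CYP3A4 luciferase, plated in charcoal-stripped serum medium 5 h beforehand.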
# [16] = target: Cytochrome P450 2D6 (Homo sapiens) (UniProt P10635); assay: Cytochrome P450 Family 2 Subfamily D Member 6 (CYP2D6) small molecule antagonists: luciferase reporter qHTS assay (AID 1671196); further: nearly all actives have a fitted effect of over 50% in size; further: potency means the concentration at half of the fitted maximal effect
# Sequence of Cytochrome P450 2D6 (Homo sapiens) (P10635 whole entry, looked up): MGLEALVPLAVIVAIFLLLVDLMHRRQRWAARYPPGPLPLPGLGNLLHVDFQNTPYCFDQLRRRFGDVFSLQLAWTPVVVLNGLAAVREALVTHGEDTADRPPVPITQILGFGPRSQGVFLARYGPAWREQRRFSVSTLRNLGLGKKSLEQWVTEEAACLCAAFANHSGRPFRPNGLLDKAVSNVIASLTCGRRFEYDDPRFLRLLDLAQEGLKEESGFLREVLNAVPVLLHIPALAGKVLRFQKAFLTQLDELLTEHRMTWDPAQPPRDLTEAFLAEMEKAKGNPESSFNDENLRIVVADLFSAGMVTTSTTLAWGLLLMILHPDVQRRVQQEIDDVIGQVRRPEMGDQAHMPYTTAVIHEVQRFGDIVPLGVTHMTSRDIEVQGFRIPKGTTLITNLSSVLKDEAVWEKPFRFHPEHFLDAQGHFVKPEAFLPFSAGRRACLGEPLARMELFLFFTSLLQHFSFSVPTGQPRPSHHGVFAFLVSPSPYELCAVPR
# Procedure, shortened: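 CYP2D6 activity was followed as luminescence from its luciferin product after a 1 h NADPH-driven reaction at room temperature. Enzyme-substrate mix and compound were pre-incubated for 10 min, and the signal was read 20 min after adding detection reagent.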
# [17] = target: Progesterone receptor (Homo sapiens) (UniProt P06401); assay: qHTS assay to identify small molecule antagonists of the progesterone receptor (PR) signaling pathway (AID 1346795; active means well fitted inhibition curve with a large enough effect in the signal ratio in the repeat runs, not every such curve was filed as active; the % refers to the signal ratio; further: potency means the concentration at half of the fitted maximal effect)
# Procedure, shortened: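 HEK293T PR-UAS-bla reporter cells in charcoal-stripped serum (2%) received compound after a 6 hr settling period, followed by R5020 agonist at 1 nM final; 16 hr incubation preceded the FRET substrate step and fluorescence measurement.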
# [18] = qHTS assay to identify small molecule agonists of the estrogen receptor alpha (ER-alpha) signaling pathway in the presence of an antagonist - cell viability counter screen (AID 1259386); further: nearly all actives have a fitted effect of over 30% in size; further: potency means the concentration at half of the fitted maximal effect
# Procedure, shortened: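 Compounds tested at 15 concentrations for 22 h at 37C alongside 10.0nM (final) ICI-182,780 antagonist, in VM7Luc4E2 cells grown in phenol red-free, charcoal-stripped medium. Viability read by CellTiter-Fluor fluorescence after 1 h reagent incubation.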
# [19] = target: Nuclear receptor subfamily 1 group I member 2 (Rattus norvegicus) (UniProt Q9R1A7); assay: Rat pregnane X receptor (rPXR) activation by small molecules, qHTS assay (AID 1346983); details: rPXR luciferase reporter cells, One-Glo luminescence, 24 h; max activation: stronger effect = higher value; further: nearly all actives have a fitted effect of over 20% in size
# Sequence of Nuclear receptor subfamily 1 group I member 2 (Rattus norvegicus) (Q9R1A7 whole entry, looked up): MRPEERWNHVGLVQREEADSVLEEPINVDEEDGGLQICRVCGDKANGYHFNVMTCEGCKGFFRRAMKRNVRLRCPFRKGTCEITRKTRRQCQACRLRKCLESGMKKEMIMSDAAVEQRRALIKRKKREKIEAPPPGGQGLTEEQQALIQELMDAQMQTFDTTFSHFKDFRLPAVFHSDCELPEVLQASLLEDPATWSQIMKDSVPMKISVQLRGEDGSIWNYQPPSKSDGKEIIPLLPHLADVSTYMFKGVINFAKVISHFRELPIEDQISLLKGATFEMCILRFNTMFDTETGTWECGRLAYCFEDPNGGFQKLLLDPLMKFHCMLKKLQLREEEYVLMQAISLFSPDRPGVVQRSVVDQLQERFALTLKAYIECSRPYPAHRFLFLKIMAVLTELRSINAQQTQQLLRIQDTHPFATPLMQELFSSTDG
# Procedure, shortened: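 Cell-based rPXR activation assay: rPXR cells, 2,000 per well, rested 5hr at 37 C, then exposed to compounds in DMSO for 24 hr at 37 C. Luciferase activity read by One-Glo luminescence after 30 min at room temperature.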
# [20] = target: Nuclear receptor subfamily 1 group I member 2 (Homo sapiens) (UniProt O75469); assay: CYP3A4 induction through human pregnane X receptor (PXR) by small molecules, qHTS assay (AID 1346984); further: nearly all actives have a fitted effect of over 40% in size
# Procedure, shortened: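 Read-out is luminescence after One-Glo addition, following a 3 hr, 37C incubation with Luciferin-IPA CYP3A4 substrate (3uM final). Before that, compounds were on DPX-2 cells (HepG2 co-transfected with PXR element plus CYP3A4-promoter luciferase) for 24 hr at 37C.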
SMILES,Potency [1],Potency [2],Potency [3],Potency [4],outcome [5],Potency [6],Potency [7],outcome [8],outcome [9],Potency [10],Potency [11],Potency [12],outcome [13],Potency [14],Potency [15],Potency [16],Potency [17],Potency [18],max activation [19] [%],Potency [20]
CCCCCCCC/C=C/C(=O)O,inactive,inactive,inactive,inactive,inactive,inactive,inactive,inactive,inactive,inactive,inactive,inactive,inactive,inactive,inactive,inactive,,,,
O=C(O)CCCc1c[nH]c2ccccc12,inactive,inactive,inactive,inactive,inactive,inactive,,inactive,inactive,,inactive,,inactive,inactive,inactive,inactive,inactive,,,
COc1ccc(CCN(C)CCCN2CCc3cc(OC)c(OC)cc3CC2=O)cc1OC,,inactive,inactive,inactive,inactive,inactive,inactive,inactive,inactive,inactive,inactive,inactive,inactive,inactive,inactive,inactive,inactive,inactive,3.44,inactive
COc1ccc(N)c([N+](=O)[O-])c1,inactive,inactive,,inactive,inactive,inactive,inactive,inactive,inactive,,inactive,,inactive,,,,inactive,,,
CCCCCCCC/C=C\CCCCCCCC(=O)OCCO,inactive,,inactive,inactive,inactive,inactive,inactive,inactive,inactive,inactive,inactive,inactive,inactive,inactive,,,inactive,,,
SCCc1cnccn1,inactive,inactive,30.6 µM (active),,inactive,inactive,inactive,inactive,inactive,inactive,inactive,inactive,,inactive,inactive,inactive,43.3 µM (active),,,
Cc1cccc2sc(N)nc12,inactive,inactive,inactive,,inactive,inactive,inactive,inactive,inactive,,inactive,inactive,inactive,inactive,55.1 µM (active),,inactive,,,
CC(C)c1ccc(C#N)cc1,inactive,inactive,inactive,inactive,inactive,inactive,inactive,inactive,inactive,,inactive,inactive,inactive,inactive,inactive,inactive,inactive,,,
COc1cc(NC(C)CCCN)c2ncccc2c1 (stereo not drawn),inactive,inactive,inactive,inactive,inactive,,inactive,inactive,inactive,29.8 µM (active),inactive,inactive,,inactive,inactive,,inactive,,-6.86,
OCC(CO)n1cnc(-c2ccc(F)cc2)c1-c1ccnc(Oc2ccccc2)n1,,inactive,inactive,inactive,inactive,,inactive,inactive,inactive,inactive,inactive,inactive,inactive,inactive,,,inactive,inactive,,
CCc1ccc(C)cc1,,inactive,inactive,inactive,inactive,inactive,inactive,inactive,inactive,inactive,inactive,inactive,inactive,inactive,inactive,inactive,inactive,inactive,,
CC(=O)OCCC1CCCCC1,,inactive,,inactive,inactive,inactive,inactive,inactive,inactive,inactive,inactive,inactive,inactive,inactive,inactive,inactive,inactive,inactive,,
c1ccc(CNc2ncnc3c2ncn3C2CCCCO2)cc1 (stereo not drawn),,inactive,inactive,,inactive,inactive,inactive,,,inactive,inactive,,inactive,inactive,21.7 µM (active),inactive,inactive,inactive,,
Cc1cc(CCCOc2c(C)cc(-c3noc(C(F)(F)F)n3)cc2C)on1,,inactive,,inactive,inactive,,inactive,inactive,inactive,inactive,inactive,inactive,,inactive,21.1 µM (active),,,,,
CCOC(=O)C(C)O (stereo not drawn),,inactive,inactive,inactive,inactive,,inactive,,,inactive,inactive,inactive,inactive,inactive,inactive,inactive,inactive,inactive,,
CC(C)Cc1ccc(CC(=O)O)cc1,,inactive,29.8 µM (active),,inactive,inactive,inactive,inactive,inactive,inactive,inactive,inactive,,inactive,inactive,,,inactive,-5.33,inactive
Cc1ccc2nc(N)[nH]c(=O)c2c1Sc1ccncc1,,inactive,inactive,inactive,inactive,,inactive,inactive,inactive,,inactive,,inactive,,inactive,15.5 µM (active),,inactive,-1.84,
CC(C(=O)O)c1ccc(C(=O)c2cccs2)cc1 (stereo not drawn),,inactive,inactive,inactive,inactive,inactive,inactive,inactive,inactive,,inactive,inactive,inactive,inactive,,inactive,inactive,inactive,-2.97,
CC1CCCC(=O)C1=O (stereo not drawn),,inactive,,inactive,inactive,inactive,inactive,,,inactive,inactive,inactive,,inactive,inactive,inactive,inactive,inactive,,
O=C(Oc1ccccc1)c1ccc2ccccc2c1O,,inactive,inactive,,inactive,inactive,inactive,inactive,inactive,inactive,inactive,,inactive,inactive,61.1 µM (active),,30.6 µM (active),inactive,,
Nc1cccc2c(N)cccc12,,1.93 µM (active),,,inactive,inactive,inactive,,,5.45 µM (active),,,inactive,61.1 µM (active),17.2 µM (active),2.38 µM (active),,48.6 µM (active),,
COc1ccc(C(=O)NCc2ccc(OCCN(C)C)cc2)cc1OC,,inactive,inactive,inactive,inactive,inactive,inactive,inactive,inactive,,inactive,inactive,inactive,inactive,inactive,inactive,inactive,inactive,-0.841,inactive
COc1ccc(-c2cc(C(F)F)nn2-c2ccc(S(N)(=O)=O)cc2)cc1F,,inactive,,inactive,inactive,inactive,,inactive,inactive,inactive,inactive,,inactive,inactive,15 µM (active),8.71 µM (active),,inactive,-1.2,inactive
